This is an account of results in PubChem BioAssay (EPA / NIEHS).

Values joined by “and” are separate entries in the source; they are usually repeats but may differ in a detail not shown here. Equal values may be shown once. Active and inactive are the calls of the source. How the source made its calls: active means hit-call score of the fitted dose curve at least 0.9, where 1 is the maximum; inactive means score below 0.9.

A word on the AC50: it is the concentration giving half of the maximal activity seen.

A short description of this assay: CCTE_Harrill_HTTr_Viability_MCF7: CCTE's 6-hour Cell Viability Assessment for the High-Throughput Transcriptomics (HTTr) Platform, in MCF-7 cells cultured in DMEM + 10% fetal bovine serum, Harrill Lab (AID 2284010). From the text: This is a cell-based assay that evaluates cell viability using high content imaging to evaluate membrane integrity using propidium iodide dye exclusion in a 384 well format.One of seven assay components measured from the CCTE_Harrill_HTTr_Viability assay. This was part of a full screening experiment. This is a cell-based assay that evaluates cell viability in MCF-7 cells cultured in DMEM + 10% fetal bovine serum. High content imaging is used to evaluate membrane integrity using propidium iodide dye exclusion. Measurements are taken at 6 hours after chemical dosing in 384-well format.The assay component endpoint CCTE_Harrill_HTTr_Viability_MCF7 was analyzed with bidirectional fitting relation to DMSO as the negative control and baseline of activity. Using a type of viability reporter, gain-of-signal activity can be used to evaluate membrane integrity using propidium iodide dye exclusion to understand changes in cytotoxicity. To generalize the intended target to other relatable targets, this assay endpoint is annotated to cell cycle, where the subfamily is cytotoxicity.
Chemicals were tested in MCF7 cells in an eight point dilution series with a six hour exposure duration.
As to `COCC(=O)N(c1c(C)cccc1C)[C@H](C)C(=O)OC`, the result was inactive.

Take `CC(C)N(C(=O)CCl)c1ccccc1`: the result was inactive.

`CC(C)=CC1C(C(=O)OCc2cccc(Oc3ccccc3)c2)C1(C)C` (stereo not given): the result was inactive.

For the molecule `CCCCCCCCCCCCCCC(Br)C(=O)O` (stereo not given), the outcome was inactive.

In the case of `Clc1cccc(Cl)c1Cl`, the result was inactive.

For `Nc1nc(N)nc(Cl)n1`, the outcome was inactive.

As to `C[As+](C)(C)CC(=O)[O-]`, the result was inactive.

As to `O=[N+]([O-])c1ccccc1O`, the result was inactive.

On to `O=NN1CCCCCC1`, for which the outcome was inactive.

With `CCCCOC(=O)COC(=O)c1ccccc1C(=O)OCCCC`, the outcome was inactive.

Turning to `Brc1ccc(Br)cc1`, the outcome was inactive.

With `O=CCCl`, the outcome was inactive.

In the case of `CC1CC(=O)O1` (stereo not given), the outcome was inactive.

Regarding `N#Cc1cccnc1`, the result was inactive.

With `O=S1(=O)OC(c2cc(Br)c(O)c(Br)c2)(c2cc(Br)c(O)c(Br)c2)c2ccccc21`, the outcome was inactive.

On to `CC(C)[C@@H](Nc1ccc(C(F)(F)F)cc1Cl)C(=O)OC(C#N)c1cccc(Oc2ccccc2)c1` (stereo not given in full), for which the result was inactive.

`COCCl`: the outcome was inactive.

Turning to `CS(=O)(=O)c1ccc(C(=O)C2C(=O)CCCC2=O)c(Cl)c1COCC(F)(F)F`, the outcome was inactive.

Regarding `Cc1cc(C(F)(C(F)(F)F)C(F)(F)F)ccc1NC(=O)c1cccc(I)c1C(=O)NC(C)(C)CS(C)(=O)=O`, the result was inactive.

For the molecule `CCCCCCCCCCCCc1cccc(S(=O)(=O)O)c1`, the outcome was inactive.

Turning to `CCOP(=S)(OCC)OP(=S)(OCC)OCC`, the outcome was inactive.

Regarding `COc1ccccc1N`, the outcome was inactive.

Consider `CCCSP(=S)(OCC)Oc1ccc(SC)cc1` (stereo not given), for which the outcome was inactive.

In the case of `Cc1cc(Cl)ccc1OCCCC(=O)O`, the outcome was inactive.

Regarding `Oc1c(Br)cc(Br)cc1Br`, the outcome was inactive.

Turning to `CCOP(=S)(OCC)O/N=C(\C#N)c1ccccc1`, the result was inactive.

Take `Brc1c(Br)c(Br)c(Oc2c(Br)c(Br)c(Br)c(Br)c2Br)c(Br)c1Br`: the result was inactive.

With `O=[N+]([O-])c1ccc(Cl)c([N+](=O)[O-])c1`, the AC50 was 67.7 µM (active) and 56.9 µM (active).

Regarding `C[C@]12CC[C@@H](O)C[C@@H]1CC[C@@H]1[C@@H]2CC[C@]2(C)C(=O)CC[C@@H]12`, the result was inactive.

Turning to `C=CCN=C=S`, the result was inactive.

Take `CCC[CH2][Sn]([Cl])([Cl])[CH2]CCC`: the result was inactive.

For `Cc1cccc(C)c1NC(=O)CN1CCCC1=O`, the result was inactive.

As for `N#CS`, the outcome was inactive.

Take `CC1(C)[C@H](C(=O)O[C@H](C#N)c2cccc(Oc3ccccc3)c2)[C@@H]1/C=C(\Cl)C(F)(F)F`: the outcome was inactive.

With `CC(C)(C)c1ccccc1O`, the outcome was inactive.

As for `OCCN(CCO)CCO`, the result was inactive.

On to `C1CN2CCN1CC2`, for which the result was inactive.

As for `CCOc1cc(C=O)ccc1O`, the result was inactive.

Consider `N#CCC#N`, for which the result was inactive.

As to `CC(C)[C@H](C(=O)OC(C#N)c1cccc(Oc2ccccc2)c1)c1ccc(OC(F)F)cc1` (stereo not given in full), the result was inactive.
